# PubChem BioAssay (EPA / NIEHS)
# The source made the active and inactive calls. The calls were made as follows: active = hit-call score of the fitted dose curve at least 0.9, where 1 is the maximum; inactive = score below 0.9.
# What was measured:
# [1] = read-out: Interleukin-8 (IL8), CXCL8 (gene 3576); experiment: BSK_CASM3C_IL8: BioMAP Diversity Plus: CASM3C Assay for Interleukin-8 (IL8) Biomarker Activity (AID 2283042); details: primary human coronary artery smooth muscle cells; actives raise or lower the signal;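 also: IL-8 protein level quantified by ELISA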
# [2] = read-out: Human Leukocyte Antigen - DR isotype (HLADR), HLA-DRA (gene 3122); experiment: BSK_CASM3C_HLADR: BioMAP Diversity Plus: CASM3C Assay for Human Leukocyte Antigen - DR isotype (HLADR) Biomarker Activity (AID 2283043); details: primary human coronary artery smooth muscle cells; actives raise or lower the signal;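 also: cell-surface HLA-DR protein level quantified by ELISA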
# [3] = read-out: Macrophage colony-stimulating factor (MCSF), CSF1 (gene 1435); experiment: BSK_CASM3C_MCSF: BioMAP Diversity Plus: CASM3C Assay for Macrophage colony-stimulating factor (MCSF) Biomarker Activity (AID 2283044); details: primary human coronary artery smooth muscle cells; actives raise or lower the signal;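 also: M-CSF protein amount quantified by ELISA after 24 h exposure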
# [4] = read-out: Low-density lipoprotein receptor (LDLR), LDLR (gene 3949); experiment: BSK_CASM3C_LDLR: BioMAP Diversity Plus: CASM3C Assay for Low-density lipoprotein receptor (LDLR) Biomarker Activity (AID 2283045); details: primary human coronary artery smooth muscle cells; actives raise or lower the signal;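 also: LDLR protein level on the cell surface quantified by ELISA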
# [5] = read-out: Monocyte Chemoattractant Protein-1 (MCP1), CCL2 (gene 6347); experiment: BSK_CASM3C_MCP1: BioMAP Diversity Plus: CASM3C Assay for Monocyte Chemoattractant Protein-1 (MCP1) Biomarker Activity (AID 2283046); details: primary human coronary artery smooth muscle cells; actives raise or lower the signal;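 also: MCP-1 level quantified by ELISA 24 h after dosing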
# [6] = BSK_CASM3C_Proliferation: Cell Proliferation Assessment in the BioMAP Diversity Plus: CASM3C Assay (AID 2283047); details: primary human coronary artery smooth muscle cells;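 also: sulforhodamine B total protein stain as relative cell number at 560 nm; sub-confluent cells exposed 48 h before staining; fitted both ways against DMSO so gain or loss of cell number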
# [7] = read-out: Monokine induced gamma interferon (MIG), CXCL9 (gene 4283); experiment: BSK_CASM3C_MIG: BioMAP Diversity Plus: CASM3C Assay for Monokine induced gamma interferon (MIG) Biomarker Activity (AID 2283048); details: primary human coronary artery smooth muscle cells; actives raise or lower the signal;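 also: MIG protein level measured by ELISA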
# [8] = read-out: serum amyloid A (SAA), SAA1 (gene 6288); experiment: BSK_CASM3C_SAA: BioMAP Diversity Plus: CASM3C Assay for serum amyloid A (SAA) Biomarker Activity (AID 2283049); details: primary human coronary artery smooth muscle cells; actives raise or lower the signal;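 also: SAA protein level quantified by ELISA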
# [9] = BSK_CASM3C_SRB: Viability Assessment in the BioMAP Diversity Plus: CASM3C Assay (AID 2283050); details: primary human coronary artery smooth muscle cells;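 also: cells exposed to compound for 24 h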
# [10] = read-out: Thrombomodulin, THBD (gene 7056); experiment: BSK_CASM3C_Thrombomodulin: BioMAP Diversity Plus: CASM3C Assay for Thrombomodulin Biomarker Activity (AID 2283051); details: primary human coronary artery smooth muscle cells; actives raise or lower the signal;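 also: thrombomodulin protein level measured by ELISA 24 h after dosing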
# [11] = read-out: Tissue Factor, F3 (gene 2152); experiment: BSK_CASM3C_TissueFactor: BioMAP Diversity Plus: CASM3C Assay for Tissue Factor Biomarker Activity (AID 2283052); details: primary human coronary artery smooth muscle cells; actives raise or lower the signal;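 also: cell surface tissue factor protein level read by ELISA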
# [12] = read-out: Interferon-gamma inducible Protein 10 (IP10), CXCL10 (gene 3627); experiment: BSK_hDFCGF_IP10: BioMAP Diversity Plus: hDFCGF Assay for Interferon-gamma inducible Protein 10 (IP10) Biomarker Activity (AID 2283053); details: primary human foreskin fibroblasts; actives raise or lower the signal
# Method in brief: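 Primary human foreskin fibroblasts exposed to chemicals for 24 h. IP-10 measured by ELISA; changes fitted bidirectionally against DMSO baseline.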
# [13] = read-out: Urokinase-type plasminogen activator receptor (uPAR), PLAUR (gene 5329); experiment: BSK_CASM3C_uPAR: BioMAP Diversity Plus: CASM3C Assay for Urokinase-type plasminogen activator receptor (uPAR) Biomarker Activity (AID 2283054); details: primary human coronary artery smooth muscle cells; actives raise or lower the signal;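 also: cell-surface uPAR protein level quantified by ELISA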
# [14] = read-out: Vascular cell adhesion molecule 1 (VCAM1), VCAM1 (gene 7412); experiment: BSK_CASM3C_VCAM1: BioMAP Diversity Plus: CASM3C Assay for Vascular cell adhesion molecule 1 (VCAM1) Biomarker Activity (AID 2283055); details: primary human coronary artery smooth muscle cells; actives raise or lower the signal;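 also: VCAM-1 protein level quantified by ELISA on the cells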
# [15] = read-out: Collagen III, COL3A1 (gene 1281); experiment: BSK_hDFCGF_CollagenIII: BioMAP Diversity Plus: hDFCGF Assay for Collagen III Biomarker Activity (AID 2283056); details: primary human foreskin fibroblasts; actives raise or lower the signal
# Method in brief: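 hDFCGF primary human dermal fibroblasts; 24 h chemical exposure; collagen III by ELISA; bidirectional curve fit vs DMSO baseline (gain or loss of signal).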
# [16] = read-out: Epidermal growth factor receptor (EGFR), EGFR (gene 1956); experiment: BSK_hDFCGF_EGFR: BioMAP Diversity Plus: hDFCGF Assay for Epidermal growth factor receptor (EGFR) Biomarker Activity (AID 2283057); details: primary human foreskin fibroblasts; actives raise or lower the signal
# Method in brief: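 Primary human foreskin fibroblasts (hDFCGF system), sampled 24 h after dosing; EGFR quantified by ELISA. Bidirectional fit relative to DMSO baseline; SRB total-protein staining in parallel cultures for cytotoxicity.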
# [17] = read-out: Interleukin-8 (IL8), CXCL8 (gene 3576); experiment: BSK_hDFCGF_IL8: BioMAP Diversity Plus: hDFCGF Assay for Interleukin-8 (IL8) Biomarker Activity (AID 2283058); details: primary human foreskin fibroblasts; actives raise or lower the signal
# Method in brief: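 ELISA read-out of IL-8 from primary human foreskin fibroblast cultures taken 24 h after dosing; values are bidirectional fits relative to DMSO vehicle.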
# [18] = BSK_hDFCGF_Proliferation: Cell Proliferation Assessment in the BioMAP Diversity Plus: hDFCGF Assay (AID 2283059); details: primary human foreskin fibroblasts;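 also: curves fitted for both rise and fall of signal versus DMSO baseline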
# Method in brief: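 Total protein read at 560 nm after 0.1% SRB staining of TCA-fixed human skin fibroblasts, […]. Activity is fitted in both directions relative to DMSO as baseline.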
# [19] = read-out: Macrophage colony-stimulating factor (MCSF), CSF1 (gene 1435); experiment: BSK_hDFCGF_MCSF: BioMAP Diversity Plus: hDFCGF Assay for Macrophage colony-stimulating factor (MCSF) Biomarker Activity (AID 2283060); details: primary human foreskin fibroblasts; actives raise or lower the signal
# Method in brief: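 ELISA read-out of M-CSF in human dermal foreskin fibroblast cultures, 24 h after chemical dosing; gain or loss of signal fitted bidirectionally relative to DMSO baseline.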
smiles,measurement,setting,value
COC1=CC(=O)C[C@@H](C)[C@]12Oc1c(Cl)c(OC)cc(OC)c1C2=O,outcome,[1],inactive
same,outcome,[2],inactive
same,outcome,[3],inactive
same,outcome,[4],inactive
same,AC50,[5],4.25 µM (active)
same,AC50,[6],7.06 µM (active)
same,outcome,[7],inactive
same,outcome,[8],inactive
same,outcome,[9],inactive
same,outcome,[10],inactive
same,AC50,[11],2.12 µM (active)
same,outcome,[12],inactive
same,outcome,[13],inactive
same,outcome,[14],inactive
same,outcome,[15],inactive
same,outcome,[16],inactive
same,outcome,[17],inactive
same,outcome,[18],inactive
same,outcome,[19],inactive
C=CC(C)(CCC=C(C)C)OC(C)=O (stereo not given),outcome,[1],inactive
same,AC50,[2],32 µM (active)
same,AC50,[3],35.8 µM (active)
same,outcome,[4],inactive
same,AC50,[5],26.6 µM (active)
same,AC50,[6],30.6 µM (active)
same,outcome,[7],inactive
same,AC50,[8],28.7 µM (active)
same,AC50,[9],32.6 µM (active)
same,outcome,[10],inactive
same,outcome,[11],inactive
same,outcome,[12],inactive
same,AC50,[13],20 µM (active)
same,AC50,[14],34.6 µM (active)
same,outcome,[15],inactive
same,outcome,[16],inactive
same,outcome,[17],inactive
same,outcome,[19],inactive
COCN(COC)c1nc(N(COC)COC)nc(N(COC)COC)n1,outcome,[1],inactive
same,outcome,[2],inactive
same,outcome,[3],inactive
same,outcome,[4],inactive
same,outcome,[5],inactive
same,outcome,[6],inactive
same,outcome,[7],inactive
same,outcome,[8],inactive
same,outcome,[9],inactive
same,outcome,[10],inactive
same,outcome,[11],inactive
same,outcome,[12],inactive
same,outcome,[13],inactive
same,outcome,[14],inactive
same,outcome,[15],inactive
same,outcome,[16],inactive
same,outcome,[17],inactive
same,outcome,[19],inactive
